Test results taken from the supplement of paper PMC10849652.
Targets with a hit are over-represented here; the source holds about 7,900 in all. About 0.6% of all pairs of compound and target were hits.

Tests used:
Experiment in all cases: log2 fold change, soluble protein after heating vs DMSO (PISA); higher = thermal stabilisation; K562 cells, 10 uM, 30 min; active = over 0.2 and 3.5 SD of the protein, either way, in both replicates (recomputed)
[1] = compound: CC[C@@H]1C(=O)N(C)c2cnc(Nc3ccc(C(=O)NC4CCN(C)CC4)cc3OC)nc2N1C1CCCC1
Method in brief: (§1)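 Soluble protein was quantified by TMTpro 16plex LC-MS/MS after channel sums were equalised. It was obtained as the supernatant after 21,000xg for 90 min from pooled aliquots of K562 cells (2×10^6 cells/mL, 10 μM compound, 30 min) heated for 3 min across 48°C-58°C and extracted in PBS with 0.5% NP-40 at 4°C. Thermal stability values are relative to control samples and come from duplicates. They are given as log2 fold changes.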

[2] = compound: CC[C@@H]1C(=O)N(C)c2cnc(Nc3ccc(C(=O)N[C@H]4CC[C@H](N5CCN(CC6CC6)CC5)CC4)cc3OC)nc2N1C(C)C [volasertib]
Method in brief: as §1

[3] = compound: CC[C@H](C)N1C=C(C2=C(C=C(C=C21)C3=CN=C(C=C3)N4CCNCC4)C(=O)NCC5=C(C=C(NC5=O)C)C)C
Method in brief: as §1

[4] = compound: CC[C@H](C)[C@@H](C(=O)N[C@@H]([C@@H](C)O)C(=O)N[C@@H](CC(C)C)C(=O)[C@]1(CO1)C)NC(=O)[C@H]([C@@H](C)CC)N(C)C(=O)C [epoxomicin]
Method in brief: as §1

[5] = compound: CCn1c(C(=O)N(C2CC2)C2CC2)cc2c3c(ncn3C)c(Nc3cc(C)n(C)n3)nc21
Method in brief: as §1

[6] = compound: CCn1cc(-c2ccnc3[nH]c(-c4cccc(CN(C)C)c4)cc23)c(-c2ccc(NC(=O)N(C)C)cc2)n1
Method in brief: as §1

[7] = compound: CN(C)CC(=O)Nc1ccc2[nH]c(=O)c3ccccc3c2c1
Method in brief: as §1

[8] = compound: CN(CCOC1=CC=C(C=C1)C[C@H]2C(=O)NC(=O)S2)C3=CC=CC=N3 (racemic) [rosiglitazone]
Method in brief: as §1

[9] = compound: CN1C2=C(C3=C1C(=O)N(N=C3)CC4=CC(=CC=C4)N)SC(=C2)S(=O)C
Method in brief: as §1

[10] = compound: CN1CCC(CNc2ccc3ncc(-c4cccc(OC(F)(F)F)c4)n3n2)CC1
Method in brief: as §1

[11] = compound: CN1CCN(CCOc2cc(OC3CCOCC3)c3c(Nc4c(Cl)ccc5c4OCO5)ncnc3c2)CC1 [saracatinib]
Method in brief: as §1

[12] = compound: CN1CCN(c2nc(C3=C(c4c[nH]c5ccccc45)C(=O)NC3=O)c3ccccc3n2)CC1 [sotrastaurin]
Method in brief: as §1

[13] = compound: CN1CC[C@H](c2c(O)cc(O)c3c(=O)cc(-c4ccccc4Cl)oc23)[C@H](O)C1 [alvocidib]
Method in brief: as §1

[14] = compound: CN1CCc2c(c3ccccc3n2Cc2ccc(C(=O)NO)cc2)C1 [Tubastatin A]
Method in brief: as §1

[15] = compound: CNC(=O)C1=CC=CC=C1NC2=NC(=NC=C2Cl)NC3=C(C=C(C=C3)N4CCOCC4)OC
Method in brief: as §1

[16] = compound: CNC(=O)c1ccc(Nc2ncc(C(F)(F)F)c(NCc3nccnc3N(C)S(C)(=O)=O)n2)cc1 [defactinib]
Method in brief: as §1

[17] = compound: CNCc1ccc(-c2[nH]c3cc(F)cc4c3c2CCNC4=O)cc1 [rucaparib]
Method in brief: as §1

[18] = compound: CNc1nc(-c2ccc3c(N)n[nH]c3c2)cc(N2C[C@@H](C(=O)NC3CCCCC3)CC[C@H]2C)n1
Method in brief: as §1

[19] = compound: COC(=O)N[C@@H](C)CNc1nccc(-c2cn(C(C)C)nc2-c2cc(Cl)cc(NS(C)(=O)=O)c2F)n1 [encorafenib]
Method in brief: as §1

[20] = compound: COC(=O)[C@H](CCSC)NC(=O)C1=C(C=C(C=C1)NC[C@H](CS)N)C2=CC=CC=C2
Method in brief: as §1

Measured: log2 fold change

ACP2 (UniProt P11117)
Sequence of UniProt P11117 (P11117 whole entry, looked up): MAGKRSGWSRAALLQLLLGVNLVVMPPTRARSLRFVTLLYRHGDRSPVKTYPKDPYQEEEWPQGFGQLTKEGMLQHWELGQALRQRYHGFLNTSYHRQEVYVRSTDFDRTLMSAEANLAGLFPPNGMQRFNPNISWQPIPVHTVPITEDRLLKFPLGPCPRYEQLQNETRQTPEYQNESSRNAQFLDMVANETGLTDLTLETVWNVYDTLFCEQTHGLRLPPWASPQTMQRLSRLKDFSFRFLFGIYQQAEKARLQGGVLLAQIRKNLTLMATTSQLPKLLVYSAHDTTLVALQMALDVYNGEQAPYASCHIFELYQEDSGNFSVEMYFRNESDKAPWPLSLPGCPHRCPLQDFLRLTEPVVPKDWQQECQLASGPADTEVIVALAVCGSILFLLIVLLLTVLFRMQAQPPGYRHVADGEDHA
inactive: [1] -0.156 | [2] -0.151 | [3] -0.068 | [4] 0.019 | [5] 0.004 | [6] -0.02 | [7] -0.029 | [8] 0.006 | [9] 0.013 | [10] -0.14 | [11] 0.026 | [12] 0.022 | [13] 0.003 | [14] -0.036 | [15] -0.006 | [16] 0.01 | [17] -0.089 | [18] -0.055 | [19] 0.018 | [20] -0.006

ACP1 (UniProt P24666)
Sequence of UniProt P24666 (P24666 whole entry, looked up): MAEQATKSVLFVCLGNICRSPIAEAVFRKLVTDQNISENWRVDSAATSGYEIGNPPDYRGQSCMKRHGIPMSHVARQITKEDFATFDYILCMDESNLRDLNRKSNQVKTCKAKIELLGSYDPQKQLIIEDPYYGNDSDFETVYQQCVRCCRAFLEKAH
inactive: [1] 0.084 | [2] -0.102 | [3] -0.001 | [4] 0.03 | [5] -0.034 | [6] 0.077 | [7] 0.12 | [8] 0.167 | [9] 0.099 | [10] -0.061 | [11] -0.031 | [12] -0.054 | [13] -0.111 | [14] 0.141 | [15] -0.1 | [16] -0.044 | [17] 0.12 | [18] 0.123 | [19] 0.035 | [20] -0.111

BRIP1 (UniProt Q9BX63)
Sequence of UniProt Q9BX63 (Q9BX63 whole entry, looked up): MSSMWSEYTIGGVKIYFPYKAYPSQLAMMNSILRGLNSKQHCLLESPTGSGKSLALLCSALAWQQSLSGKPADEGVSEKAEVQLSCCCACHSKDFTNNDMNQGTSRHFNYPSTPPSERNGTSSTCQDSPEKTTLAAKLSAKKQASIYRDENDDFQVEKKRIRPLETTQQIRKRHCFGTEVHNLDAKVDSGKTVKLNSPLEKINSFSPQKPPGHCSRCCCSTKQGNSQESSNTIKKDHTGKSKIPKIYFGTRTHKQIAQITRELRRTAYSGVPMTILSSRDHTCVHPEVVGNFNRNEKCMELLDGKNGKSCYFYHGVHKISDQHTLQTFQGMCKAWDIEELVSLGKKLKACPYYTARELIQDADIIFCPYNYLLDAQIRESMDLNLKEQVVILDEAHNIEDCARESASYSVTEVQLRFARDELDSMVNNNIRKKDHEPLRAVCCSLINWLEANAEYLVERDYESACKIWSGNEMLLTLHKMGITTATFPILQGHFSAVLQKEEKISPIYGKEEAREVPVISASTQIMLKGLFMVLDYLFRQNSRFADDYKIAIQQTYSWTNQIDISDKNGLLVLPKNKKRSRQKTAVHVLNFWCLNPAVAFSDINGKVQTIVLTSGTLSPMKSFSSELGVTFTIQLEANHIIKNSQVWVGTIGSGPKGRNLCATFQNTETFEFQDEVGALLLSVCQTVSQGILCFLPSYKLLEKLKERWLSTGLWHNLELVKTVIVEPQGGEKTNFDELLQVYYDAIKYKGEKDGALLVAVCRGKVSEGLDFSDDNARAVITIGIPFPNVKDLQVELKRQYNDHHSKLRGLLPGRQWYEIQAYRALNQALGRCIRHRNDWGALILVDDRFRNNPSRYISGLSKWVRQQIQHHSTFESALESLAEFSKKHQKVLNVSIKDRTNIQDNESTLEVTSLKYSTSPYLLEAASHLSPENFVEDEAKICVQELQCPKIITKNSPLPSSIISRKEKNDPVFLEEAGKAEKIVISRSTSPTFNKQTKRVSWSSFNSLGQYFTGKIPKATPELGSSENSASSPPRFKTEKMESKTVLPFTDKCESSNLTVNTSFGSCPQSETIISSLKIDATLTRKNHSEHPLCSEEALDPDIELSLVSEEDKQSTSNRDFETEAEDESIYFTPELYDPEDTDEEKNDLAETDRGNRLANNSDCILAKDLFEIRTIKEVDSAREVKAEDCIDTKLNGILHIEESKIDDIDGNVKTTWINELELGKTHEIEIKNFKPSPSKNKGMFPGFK
inactive: [1] -0.067 | [2] 0.008 | [3] -0.004 | [4] -0.008 | [5] -0.16 | [6] -0.122 | [7] -0.068 | [8] 0.044 | [9] 0.041 | [10] -0.084 | [11] -0.034 | [12] -0.016 | [13] -0.067 | [14] -0.089 | [15] 0.001 | [16] 0.083 | [17] -0.068 | [18] -0.088 | [19] -0.003 | [20] 0.018

ABHD16A (UniProt O95870)
Sequence of UniProt O95870 (O95870 whole entry, looked up): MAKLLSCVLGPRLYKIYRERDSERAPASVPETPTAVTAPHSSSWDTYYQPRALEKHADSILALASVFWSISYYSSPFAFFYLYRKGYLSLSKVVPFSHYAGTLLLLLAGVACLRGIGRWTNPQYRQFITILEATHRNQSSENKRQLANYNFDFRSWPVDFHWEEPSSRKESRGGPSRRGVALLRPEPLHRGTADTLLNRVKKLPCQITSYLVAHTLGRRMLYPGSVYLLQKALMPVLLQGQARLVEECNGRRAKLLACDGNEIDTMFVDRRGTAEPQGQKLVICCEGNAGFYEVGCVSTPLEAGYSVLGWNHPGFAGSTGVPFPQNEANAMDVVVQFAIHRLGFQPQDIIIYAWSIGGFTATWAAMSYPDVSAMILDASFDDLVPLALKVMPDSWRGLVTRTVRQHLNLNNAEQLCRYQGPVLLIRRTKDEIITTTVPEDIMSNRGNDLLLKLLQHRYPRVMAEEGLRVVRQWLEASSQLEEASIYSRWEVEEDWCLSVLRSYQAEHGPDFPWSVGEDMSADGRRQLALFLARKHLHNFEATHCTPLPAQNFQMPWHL
inactive: [1] 0.134 | [2] 0.079 | [3] -0.01 | [4] -0.008 | [5] -0.092 | [6] -0.09 | [7] -0.018 | [8] -0.003 | [9] -0.076 | [10] 0.283 | [11] 0.01 | [12] 0.214 | [13] -0.033 | [14] 0.004 | [15] 0.031 | [16] -0.065 | [17] -0.017 | [18] 0.162 | [19] -0.05 | [20] 0.031
